The results in this text go back to PubChem BioAssay (EPA / NIEHS).

Molecules are shown by their SMILES. Several values for one entry are separate records, joined by “and”; a condition that tells them apart may be missing. Equal entries are not always repeated. Activity calls are given as the source filed them. Rule for the calls: active = hit-call score of the fitted dose curve at least 0.9, where 1 is the maximum; inactive = score below 0.9.

Read-out in this experiment: Interleukin 2 (IL2), IL2 (gene 3558)
Nature of the experiment: BSK_BT_xIL2: BioMAP Diversity Plus: BT Assay for Interleukin 2 (IL2) Biomarker Activity (AID 2284245). The following applies: primary human B cells with PBMC. The method, then:
BSK_BT is a cell-based, multiplexed-readout assay that uses B cell and peripheral blood mononuclear cells, a human vascular primary cell co-culture, with measurements taken at 24 hours after chemical dosing in a microplate: 96-well plate.BSK_BT_xIL2 is an assay component measured in the BSK_BT assay. It measures secreted IL-2 related to regulation of gene expression using LumineX xMAP technology.Data from the assay component BSK_BT_xIL2 was analyzed at the endpoint, BSK_BT_xIL2, in the positive analysis fitting direction relative to DMSO as the negative control and baseline of activity. Using a type of cytokine quantitation reporter, gain or loss-of-signal activity can be used to understand protein changes. To generalize the intended target to other relatable targets, this assay endpoint is annotated to the 'cytokine' intended target family, where the subfamily is 'interleukins'.
The levels of cell surface (or secreted, indicated by the prefix "s") biomarker endpoints were measured by ELISA. Overt cytotoxicity to cells in confluent adherent cultures (all systems other than the BT system) was assessed by measuring total protein levels using sulforhodamine B (SRB) staining in parallel cultures at the time of biomarker measurements, indicated as SRB endpoints. For proliferation assays for adherent cell types, individual cell types are cultured at sub-confluence and relative cell numbers quantified by SRB staining at time points optimized for each system (48 h: 3C and CASM3C systems; 72 h: BT and HDF3CGF systems; 96 h: SAg system). SRB was performed by staining cells with 0.1% SRB after fixation with 10% TCA and reading wells at 560 nm.Viability and proliferation of PBMC (T cells) was quantified by Alamar Blue reduction for the SAg and BT systems. For PBMC viability (referred to as PBMC Cytotoxicity within the assay endpoint names), cells were plated (75,000/well in a 96-well plate) and then chemical samples added for 1 h before addition of activators, SEB and TSST-1 (20 ng/mL final concentration each). Cells were incubated for 90 h. Then, Alamar Blue (20 uL/well) (Invitrogen, Cat DAL1100) was added for 6 h, and the plates were read with a fluorescence microplate reader at 546/580 nm (excitation/emission). For PBMC proliferation, cells were plated and activated as above but incubated for only 16 h prior to addition of Alamar Blue. Plates were read after 6 h.
As for `Nc1cccc(N)n1`, the result was inactive.

Regarding `C=CC(=O)OCCCCCCCC(C)C`, the outcome was inactive.

Regarding `Oc1c(Cl)cc(Cl)c(Cl)c1Cl`, the result was inactive.

Regarding `O=C(Oc1ccccc1)c1ccccc1C(=O)Oc1ccccc1`, the outcome was inactive.

Consider `CC/C=C\CCOC(=O)c1ccccc1O`, for which the outcome was inactive.

The term AC50 denotes the concentration at which the activity in the assay is half-maximal. With `CC=C(C)C=CC=C(C)C`, the AC50 is 28.5 µM (active).

For `Clc1cc(Cl)c(Cl)c(Cl)c1Cl`, the outcome was inactive.

With `C[N+](C)(C)CCCNS(=O)(=O)C(F)(F)C(F)(F)C(F)(F)C(F)(F)C(F)(F)C(F)(F)C(F)(F)C(F)(F)F`, the concentration at half-maximal activity (AC50) is 32.6 µM (active) and 21.5 µM (active).

Regarding `C=CC(=O)NC(C)(C)C`, the result was inactive.

For the compound `CC(C)[N+](C)(CCOC(=O)C1c2ccccc2Oc2ccccc21)C(C)C`, the outcome was inactive.

For `CCCCCCCO`, the outcome was inactive.

As for `CCOC(=O)C1=NN(c2ccc(Cl)cc2Cl)C(C)(C(=O)OCC)C1` (stereo not given), the result was inactive.

As for `CC(C)c1cccc(C(C)C)c1N`, the outcome was inactive.

On to `C=CCCCCCCCCC=O`, for which the outcome was inactive.

Consider `COC(OC)(C(=O)c1ccccc1)c1ccccc1`, for which the result was inactive.

Regarding `CC(c1cc(C(C)(C)C)cc(C(C)(C)C)c1O)c1cc(C(C)(C)C)cc(C(C)(C)C)c1O`, the AC50 is 20 µM (active).

As to `C=CC(=O)OCC(C)OCC(C)OCC(C)OC(=O)C=C` (stereo not given), the AC50 was 9.17 µM (active).

Turning to `Oc1ccc(/C=C/c2cc(O)cc(O)c2)cc1`, the result was inactive.

For `CCCCCCCCC(CO)CCCCCC` (stereo not given), the result was inactive.

Take `c1ccc2sc(SSN3CCOCC3)nc2c1`: the concentration at half-maximal activity (AC50) was 28.1 µM (active).

For the compound `CCCCCCCCCCCC(C)=O`, the result was inactive.

For the compound `CCNc1nc(NC(C)(C)C)nc(OC)n1`, the outcome was inactive.

`O=C1CCCCCCCCCCCN1`: the result was inactive.

Turning to `CCCCCCOC(=O)CCCCC(=O)OCCCCCC`, the result was inactive.

In the case of `C=CC(=O)OCCCCCCOC(=O)C=C`, the AC50 is 9.78 µM (active).

Take `C=C(C)C(=O)OCCCCCCCCCCCC`: the result was inactive.

In the case of `CCN1CN(CC)CN(CC)C1`, the result was inactive.

For `c1ccc2c(c1)[nH]c1ccccc12`, the outcome was inactive.

Turning to `Fc1ccc(Br)cc1`, the result was inactive.

With `COc1ccc(C(=O)c2ccccc2)c(O)c1`, the result was inactive.

For `O=C1CCCCCCCCCCC1`, the outcome was inactive.

Turning to `CCC1(C)C(=O)N(Cl)C(=O)N1Cl` (stereo not given), the result was inactive.

As for `C=CC(=O)NCOCCCC`, the result was inactive.

For the compound `O=C(Cl)c1c(Cl)c(Cl)c(C(=O)Cl)c(Cl)c1Cl`, the result was inactive.

As for `CCOC(=O)C1=NOC(c2ccccc2)(c2ccccc2)C1`, the result was inactive.

With `Cc1c(O)cccc1O`, the result was inactive.

Turning to `CCc1cccc(C)c1N(C(=O)CS(=O)(=O)O)C(C)COC` (stereo not given), the outcome was inactive.

In the case of `CCCCCCC=O`, the result was inactive.

Consider `O=C(O)C(F)(F)C(F)(F)C(F)(F)C(F)(F)C(=O)O`, for which the outcome was inactive.

As to `CC(Cl)COP(=O)(OCC(C)Cl)OCC(C)Cl` (stereo not given), the result was inactive.
